From PubChem BioAssay (Tox21)
Results filed as inconclusive are left out. A number with no mark means an inactive call. Activity calls are given as the source filed them. Calls follow the shape of the dose curve; as a rule, active = well fitted activation curve with a large enough effect in the repeat runs; inconclusive = weak or mixed curves; inactive = flat fitted curve, though single readings scatter.

Assay: A CellTox Green Cytotoxicity Assay to monitor cytotoxicity in HEK293 cells - 40 hour (AID 1224871); also: nearly all actives have a fitted effect of over 45% in size
Conditions: CellTox Green fluorescence; series mostly up to 76.8 µM; cytotoxicity increase: at the top concentration
Source text: National Center for Advancing Translational Sciences [NCATS]
NIH Chemical Genomics Center [NCGC]
U.S. Environmental Protection Agency [EPA]
National Institutes of Environmental Health Sciences [NIEHS]
National Toxicology Program [NTP]
Cell-based models are critical for drug discovery. Determining the natural cytotoxic effects resulting from test compounds is an essential research activity. A CellTox Green Cytotoxicity Assay to monitor cytotoxicity in real time of continues cell culture during 40 hours of the compound treatment was used to screen Tox21 10K library compounds in Hek293 cells. CellTox Green Cytotoxicity Assay is a nonlytic, homogeneous, biofluorescent method to measure cytotoxicity in cell culture after experimental manipulation. The assay system uses a proprietary asymmetric cyanine dye that is excluded from viable cells but preferentially stains the dead cell's DNA. […] Viable cells produce no appreciable increases in fluorescence. Therefore, the fluorescence signal produced by the binding interaction with dead cell DNA is proportional to cytotoxicity.
The mixture of Hek293 cell suspension and reagents were dispensed at 600cells/6 ul/well in 1536-well tissue culture treated black solid bottom plates using a Multidrop dispenser. After the assay plates were incubated at a 37 C/5% CO2 incubator for 5 hours, 23 nL of compounds dissolved in DMSO, positive and negative controls was transferred to the assay plate by a pintool work station. The plates were incubated at 37 C for 40 hours. The fluorescence intensity were measured at 0h, 8h, 16h, 24h, 32h and 40h time points using ViewLux plate reader during compound treatment.
% is scaled to controls: 0 for no effect and ±100 for the full control effect; potency is read from the fitted curve at half-maximal effect.

Going from `CCOC(=O)C1=C(C)NC(C)=C(C(=O)OC)C1c1cccc([N+](=O)[O-])c1` (stereo not given) to `Cn1c(NCCN(CCO)CCCc2ccc([N+](=O)[O-])cc2)cc(=O)n(C)c1=O`, the “cytotoxicity increase” value rises from 1.96% [at 35.3 µM] to 12.7% [at 35.3 µM].

Compared with `CN1CCC(=C2c3ccccc3CCc3sccc32)CC1`, `Nc1ccc(C(=O)N2CC3CC(CN(Cc4ccccc4)C3)C2)cc1` is lower in “cytotoxicity increase” value: 10.6% [at 35.3 µM] for the first, 0.105% [at 35.3 µM] for the second.

Compared with `CC(=O)Nc1ccc(/C=N/NC(N)=S)cc1`, `O=C(c1ccccc1)c1ccc2n1CCC2C(=O)O` (stereo not given) is lower in “cytotoxicity increase” value: 6.47% [at 35.3 µM] for the first, -6.98% [at 35.3 µM] for the second.

Compared with `CN(C(=O)CCCOc1ccc2[nH]c(=O)ccc2c1)C1CCCCC1`, `CCCOc1ccc2nc(NC(=O)OC)[nH]c2c1` is lower in “cytotoxicity increase” value: -3.01% [at 35.3 µM] for the first, -16.5% [at 35.3 µM] for the second.

First: C=Cc1c(C)c2cc3[nH]c(cc4nc(cc5nc(cc1[nH]2)C(C)=C5CCC(=O)O)C(CCC(=O)O)=C4C)c(C)c3C=C
Second: COc1ccc2[nH]c(S(=O)Cc3ncc(C)c(OC)c3C)nc2n1 (stereo not given)
The “cytotoxicity increase” value of the first is lower: -20.4% [at 35.3 µM] for the first, -11.2% [at 35.3 µM] for the second.

First: O=C(NN1CCCC1)NS(=O)(=O)c1ccc(Cl)cc1
Second: Cc1ccc(O)c([C@H](CCN(C(C)C)C(C)C)c2ccccc2)c1
The “cytotoxicity increase” value of the first is lower: -12.7% [at 35.3 µM] for the first, 0.0245% [at 35.3 µM] for the second.

In the case of `CC(C)(C)c1cc(CCC(=O)OCC(COC(=O)CCc2cc(C(C)(C)C)c(O)c(C(C)(C)C)c2)(COC(=O)CCc2cc(C(C)(C)C)c(O)c(C(C)(C)C)c2)COC(=O)CCc2cc(C(C)(C)C)c(O)c(C(C)(C)C)c2)cc(C(C)(C)C)c1O`, the “cytotoxicity increase” value was 3.73% [at 35.3 µM].

Going from `S=C(S)NCCNC(=S)S` to `CC(C)=CCCC(C)CC=O` (stereo not given), the “cytotoxicity increase” value falls from -10.2% to -14.9%.

Compared with `CC(=O)/C=C/C1C(C)=CCCC1(C)C` (stereo not given), `CCOC(=O)CC(C)C` is higher in “cytotoxicity increase” value: 0.432% for the first, 20.8% for the second.

Going from `CCCCCCCCCC=O` to `CCCCCCCCCO`, the “cytotoxicity increase” value falls from -1.83% to -8.61%.

Compared with `CC(=O)OC/C=C/c1ccccc1`, `Cc1cccc(Oc2ccccc2)c1` is higher in “cytotoxicity increase” value: -14.6% for the first, 44.8% for the second.

First: CCCCCCCCCCCCCCC1CO1 (stereo not given)
Second: CCCCCCCCCCCCC(=O)O
The “cytotoxicity increase” value of the first is lower: -2.33% for the first, 4.46% for the second.

Compared with `COc1ccc(OC)c(OC)c1`, `COc1ccc(C(C)=O)cc1` is lower in “cytotoxicity increase” value: -3.76% for the first, -10.3% for the second.

Going from `CC(CN)CCCN` (stereo not given) to `CCCCCC(CO)CCC` (stereo not given), the “cytotoxicity increase” value rises from -15% to -4.87%.

First: COC(=O)C(C)=O
Second: CCN(CC)C(C)=O
The “cytotoxicity increase” value of the first is lower: -9.22% for the first, -3.26% for the second.

Going from `O=C(NS(=O)(=O)/C=C/c1cccs1)c1ccc(F)cc1Br` to `N#Cc1cc2ccccc2c2ccccc12`, the “cytotoxicity increase” value rises from -8.79% to -4.61%.

Compared with `CCCCCCOC(=O)CCC`, `Cc1cc(NC(=O)C(=O)O)cc(C)c1Oc1ccc(O)c2c1CCC2` is lower in “cytotoxicity increase” value: -0.157% for the first, -4.44% for the second.

Compared with `CC(C)(C)c1ccc(S)cc1`, `COC(=O)CSc1cc(N=c2sc(=O)n3n2CCCC3)c(F)cc1Cl` is lower in “cytotoxicity increase” value: 18.2% for the first, -7.74% for the second.

In the case of `O=C=NC1CCC(CC2CCC(N=C=O)CC2)CC1` (stereo not given), the Potency was 49 µM (active).
For `Cc1cc(O)ccc1N`, the Potency was 34.9 µM (active).
For `CCCCc1cc2ccccc2c(OCCN(C)C)n1`, the Potency was 21.3 µM (active).

Going from `CCCCCCCCCCCCCCCCCBr` to `O=C(C(=O)c1ccc(Br)cc1)c1ccc(Br)cc1`, the cytotoxicity increase rises from -9.92% [at 15.8 µM] to 0.336% [at 15.8 µM].
